Screens (PubChem)
ssDAF12 agonist – S. stercoralis DAF-12 nuclear receptor activators, primary screen, cell-based, luminescence, HEK293, GRIP1 co-expression, lit1-tk-luc; Nuclear hormone receptor DAF-12 (Strongyloides stercoralis); HEK293 ssDAF-12/GRIP1 lit1-tk-luc reporter; % of 3 µM dafachronic acid response; activation, % at 6.8 µM; hit rate 1% among 370,000; AID 652126, 2013;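 active = activation above the mean over all tested compounds plus 3 SD, cut at about 0.9% in these data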;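 also: 0% = DMSO-only wells and 100% = 3 µM delta7-dafachronic acid wells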
DAX1 inh-1 – DAX1 (NR0B1) inhibitors, primary screen, cell-based, HEK293, Gal4-DAX1, luciferase luminescence. Nuclear receptor subfamily 0 group B member 1 (Homo sapiens), P51843. inhibition, % at 6.75 µM. HEK293 Gal4-DAX1 luciferase reporter. hit rate 0.99% among 340,000. AID 504766, 2011;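 active = inhibition above the mean over all tested compounds plus 3 SD, cut at about 4.2% in these data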;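 also: 0% = DAX1-transfected cells with DMSO and 100% = empty-vector control cells with DMSO; inhibition shows as a rise in luminescence from relieved DAX1 repression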
DAX1 inh-2 – DAX1 (NR0B1) inhibitors on StAR promoter, primary screen, cell-based, luminescence, SF-1 (NR5A1), full-length DAX-1. HEK293T StAR-luciferase reporter, SF-1/DAX-1 repression relief. inhibition, % at 6.8 µM. hit rate 1.1% among 370,000;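 active = inhibition above the mean over all tested compounds plus 3 SD, cut at about 3.6% in these data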;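 also: 0% = DAX-1 cells with DMSO and 100% = cells lacking DAX-1 with DMSO; higher inhibition means more luminescence from relief of DAX-1 repression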
hgDAF12 agonist – H. glycines DAF-12 receptor agonists, primary screen, cell-based, luminescence, HEK293, GAL4 fusion, UAS-luciferase | activation, % at 6.8 µM | Nuclear hormone receptor DAF-12 (Heterodera glycines), GAL4 fusion | AID 687014, 2013 | HEK293 GAL4-hgDAF12 UAS-luciferase reporter, agonist luminescence; normalized to butyrate control | hit rate 1.8% among 370,000;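 active = activation above a cutoff set at the mean of all screened compounds plus 3 SD, cut at about 10% in these data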;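 also: 0% = DMSO wells and 100% = sodium butyrate wells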
hcDAF12 agonist – H. contortus DAF-12 nuclear receptor activators, primary screen, cell-based, luminescence, HEK293, lit1-tk-luc reporter; hit rate 1.4% among 370,000; HEK293 hcDAF-12 lit1-tk-luc reporter; 0% DMSO, 100% Δ7-dafachronic acid; AID 652067, 2013; activation, % at 6.8 µM;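 active = activation above the mean of all tested compounds plus 3 SD, cut at about 5.5% in these data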;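 also: 100% = response to 3 µM Δ7-dafachronic acid high control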
LXR ag – LXR agonists, Gal4 luciferase reporter, confirmation, counter-screen for hcDAF-12 agonist project, cell-based, luminescence, HEK293, H. contortus campaign. shares compounds with hcDAF12 agonist. HEK293 Gal4-LXR tk-luc reporter, 24 h; normalized: DMSO 0%, positive control 100%. activation, % at 6.8 µM. 3,400 tested, under 10 active;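 active = mean percent activation of the reporter above a cutoff set as the average over tested compounds plus their standard deviation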
Target sequence (P55055 whole entry, looked up, the tested form may be a part): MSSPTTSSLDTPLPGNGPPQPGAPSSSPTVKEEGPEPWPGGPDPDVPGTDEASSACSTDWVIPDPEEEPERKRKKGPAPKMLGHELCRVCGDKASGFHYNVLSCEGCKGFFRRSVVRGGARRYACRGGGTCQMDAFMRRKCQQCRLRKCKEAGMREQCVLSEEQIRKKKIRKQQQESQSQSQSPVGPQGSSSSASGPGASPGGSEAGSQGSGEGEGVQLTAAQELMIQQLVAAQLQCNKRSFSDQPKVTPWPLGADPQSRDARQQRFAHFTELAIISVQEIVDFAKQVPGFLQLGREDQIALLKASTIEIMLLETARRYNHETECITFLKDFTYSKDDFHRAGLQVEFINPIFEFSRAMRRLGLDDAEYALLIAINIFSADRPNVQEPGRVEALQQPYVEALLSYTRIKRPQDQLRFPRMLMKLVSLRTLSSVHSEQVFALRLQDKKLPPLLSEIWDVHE
hcDAF12 ag – H. contortus DAF-12 receptor agonists, confirmation, cell-based, luminescence, HEK293, lit1-tk-luc, triplicate | shares compounds with hcDAF12 agonist | AID 743032, 2013 | HEK293 hcDAF-12 lit1-tk-luc reporter; % of Δ7-dafachronic acid response | hit rate 61% among 3,400 | activation, % at 6.8 µM;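 active = mean activation across triplicate tests above the threshold derived from the earlier primary screen, cut at about 5.5% in these data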;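 also: 0% = DMSO only wells and 100% = 3 µM Δ7-dafachronic acid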
Active calls of the source: *; x = not tested or not shown. Hits are enriched below; roughly 4.1% of the tested compounds scored in any of these assays.

SMILES	ssDAF12 agonist	DAX1 inh-1	DAX1 inh-2	hgDAF12 agonist	hcDAF12 agonist	LXR ag	hcDAF12 ag
COc1ccc(-c2csc(C)n2)cc1OC	-1	0	0	0	-1	x	x
Cc1ccc(Cc2c(-c3ccc(F)cc3)nc3ccc(Br)cn23)cc1	-1	x	1	6	2	x	x
Cn1nnc2cc(C(=O)Nc3ccccc3F)ccc21	0	-2	1	1	0	x	x
N#Cc1cccc(C#N)c1Oc1ccc(S(=O)(=O)Nc2ccc(Cl)cc2)cc1	-1	0	0	-2	-2	x	x
Cc1ccc2sc(-c3ccc(NC(=O)CCN4C(=O)c5ccccc5C4=O)cc3)nc2c1	1	x	2	9	10.0*	2	9.0*
Cc1cc(NC(=O)c2ccc(NS(=O)(=O)c3ccccc3)cc2)no1	-1	x	2	5	-1	x	x
CCSc1ncc(/C=N/Nc2ccc(Cl)cc2)n1C	1.6*	3	3	10	12*	1	10.0*
Cc1ccc(C2=Nc3ccccc3NC(C)(c3ccc(C)o3)C2)o1 (stereo unspecified)	1.4*	1	1	12*	15*	0	5.7*
C/C(=N\NC(=O)c1c[nH]c2ccccc12)c1ccc2c(c1)OCO2	0	-1	1	8	7.2*	0	0
O=C(O)c1cc(Cl)c2ccccc2c1O	0	0	0	6	6.9*	0	3
CCCCC(=O)Nc1ccc(C(=O)NCC2COc3ccccc3O2)cc1 (stereo unspecified)	-1	x	0	3	-1	x	x
C=CCOC(=O)C1=C[C@H](c2ccc3c(c2)OCO3)C[C@H](OCCCCO)O1	-1	-1	0	3	-1	x	x
COC(=O)c1cc2c(c3c4cc(OC)ccc4n(S(=O)(=O)c4ccc(F)cc4)c13)C(=O)N(CC(C)C)C2	-1	x	-1	-1	0	x	x
O=C(CSc1nnc(-c2cccnc2)n1Cc1ccco1)c1ccccc1	-1	1	1	-2	6.6*	0	2
COc1ccccc1-c1nc(SCc2ccccn2)n[nH]1	1	4.9*	2	8	6.9*	0	9.0*
CCCOc1ccccc1N1C(=O)CC(N(O)c2ccccc2)C1=O (stereo unspecified)	-2	0	-1	1	1	x	x
O=C(/C=C/c1ccco1)Nc1cccc2cccnc12	1	0	1	10	6.8*	0	7.0*
O=C(c1cc(Cl)cc(Cl)c1)N1CC[C@H]2[C@H](CCCN2Cc2cc(F)cc(F)c2)C1	-2	x	1	-2	0	x	x
CS(=O)(=O)Nc1ccc(C2=NN(S(C)(=O)=O)C(c3ccc4nccnc4c3)C2)cc1 (stereo unspecified)	0	0	0	2	-1	x	x
Cn1c(CNc2ccccc2)nc2ccccc21	1.1*	2	2	10	8.7*	0	6.9*
Oc1ccccc1-c1cc(-c2ccco2)[nH]n1	1	1	2	12*	7.6*	1	9.2*
C#CCOc1ccc(/C=C2/C(=O)NN(c3ccc(F)cc3)C2=O)cc1OC	-1	0	1	2	0	x	x
N=c1scc(-c2ccccc2)n1/N=C/c1ccco1	1.4*	0	2	11*	6.8*	1	4
Cc1ccc(NC(=O)CSc2nnc(-c3ccc(S(=O)(=O)N4CCCC4)cc3)o2)cc1C	-1	-1	0	-1	-2	x	x
Nc1cccc(-c2nc3ccccc3s2)c1	1.4*	1	3	13*	12*	1	6.4*
SMILES	ssDAF12 agonist	DAX1 inh-1	DAX1 inh-2	hgDAF12 agonist	hcDAF12 agonist	LXR ag	hcDAF12 ag
O=C(NCc1cccs1)C(NS(=O)(=O)c1cccc2nsnc12)c1ccccc1 (stereo unspecified)	1	0	0	-2	7.1*	0	1
CCOC(=O)c1ccc(-c2ccc(/C=N/NC(=O)Cc3nnc(N)s3)o2)cc1	0	1	3.7*	7	8.8*	0	4
CC(=O)Nc1ccc(NC(=O)CCN2C(=O)c3ccccc3C2=O)cc1	-1	0	1	2	-2	x	x
CCCC(=O)N1N=C(c2ccccc2)CC1c1cn(C)c2ccccc12 (stereo unspecified)	-1	0	0	0	8.1*	0	2
Clc1ccc(C=NNc2ccccn2)c(Cl)c1	0	0	-1	0	2	x	x
CNC(=S)N/N=C1\C(=O)c2cccc3cccc1c23	0	0	0	2	11*	0	9.7*
CN(C)c1cccc(-c2cnc(N3CCC(C(N)=O)CC3)nc2)c1	-1	x	x	8	-1	x	x
CCOC(=O)COn1c(=O)c(-c2ccc(F)cc2)[n+]([O-])c2ccccc21	-1	1	0	0	-1	x	x
Cn1c(Cl)c(C(=O)Nc2ccc(Cl)cc2)c2ccccc21	1	3	0	8	6.8*	0	5.9*
CCCCNC(=S)N/N=C1\C(=O)c2cccc3cccc1c23	-1	0	1	0	0	x	x
N/C(=N\OC(=O)c1ccc(Cl)cc1[N+](=O)[O-])c1cccnc1	0	2	1	8	7.0*	0	6.4*
CCOC(=O)COn1c(=O)c(-c2cc3ccccc3o2)[n+]([O-])c2ccccc21	1.0*	1	3	9	9.3*	1	14*
O=C1c2ccccc2CCC12N=NCC2c1ccc(Br)cc1 (stereo unspecified)	-2	-1	0	1	-2	x	x
O=C(Nc1cccc([N+](=O)[O-])c1)c1ccc(-c2ccccc2)cc1	-2	-1	0	1	-2	x	x
COC(=O)c1cc(C(c2ccccc2O)C2CCC(C)(C)O2)n2ccccc12 (stereo unspecified)	-1	x	-1	0	0	x	x
O=C(CNc1ccc2ccccc2c1)N/N=C/c1cc2ccccc2nc1Cl	0	-1	1	4	13*	0	4
COc1ccc(-c2nc3ccccc3s2)cc1O	0	-5	2	4	12*	1	13*
